The supplement of paper PMC10849652
About 7,900 targets were measured; listed, in parts, are those with a hit and a random draw of the rest. About 0.6% of all pairs of compound and target were hits.

Key:
Experiment in all cases: log2 fold change, soluble protein after heating vs DMSO (PISA); higher = thermal stabilisation; K562 cells, 10 uM, 30 min; active = over 0.2 and 3.5 SD of the protein, either way, in both replicates (recomputed)
[1] = compound: C#Cc1cccc(Nc2ncnc3cc(OCCOC)c(OCCOC)cc23)c1 [erlotinib]
In short: (§1)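 Aliquots of K562 cells (2×10^6 cells/mL) treated with 10 μM compound for 30 min were heated for 3 min over 48°C-58°C. After pooling and extraction in PBS with 0.5% NP-40 at 4°C, soluble protein from a 21,000xg, 90 min spin was quantified by TMTpro 16plex LC-MS/MS with channel sums equalised. Thermal stability is expressed against control samples, from duplicates, as a log2 fold change.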

[2] = compound: C/C(=N\NC(=O)C1=CC(=CC=C1)S(=O)(=O)N2CCOCC2)/C3=C(C=CC(=C3)Cl)O
In short: as §1

[3] = compound: C1=CC(=C(C=C1Cl)C2=NC3=NC=CN=C3C(=N2)NC4=CC=NC=C4)F
In short: as §1

[4] = compound: C1=CC(=CC=C1C2=NC3=C(N2)C=C(C=C3)C(=O)N)OC4=CC=C(C=C4)Cl
In short: as §1

[5] = compound: C1=CC2=C(C=CC(=C2)/C=C\3/C(=O)NC(=NCC4=CC=CS4)S3)N=C1
In short: as §1

[6] = compound: C1=CC2=NC=CN=C2C=C1/C=C/3\C(=O)NC(=O)S3
In short: as §1

[7] = compound: C1=CC=C(C=C1)C2=NC(=C(N2)C3=CC=NC=C3)C4=CC(=C(C=C4)Cl)O
In short: as §1

[8] = compound: C1=CC=C2C(=C1)C3=NNC4=CC=CC(=C43)C2=O
In short: as §1

[9] = compound: C1CCN(C1)C(=O)NC2=CC=CC(=C2)NC3=NC=C(C(=N3)NCCC4=CN=CN4)Br
In short: as §1

[10] = compound: C1CN(CCC1(CC2=CC=C(C=C2)Cl)N)C3=NC=NC4=C3C=CN4
In short: as §1

Measured: log2 fold change

CHST11 (UniProt Q9NPF2)
inactive: [1] -0.061 | [2] 0.082 | [3] 0.046 | [4] -0.054 | [5] -0.118 | [6] 0.007 | [7] 0.161 | [8] 0.057 | [9] 0.002 | [10] -0.067

CRTC2 (UniProt Q53ET0)
inactive: [1] 0.194 | [2] 0.151 | [3] 0.039 | [4] 0.035 | [5] 0.093 | [6] 0.073 | [7] -0.129 | [8] -0.14 | [9] -0.233 | [10] 0.08

CCZ1 (UniProt P86791)
inactive: [1] 0.027 | [2] 0.046 | [3] -0.003 | [4] 0.064 | [5] 0.034 | [6] -0.017 | [7] 0.031 | [8] 0.011 | [9] 0.016 | [10] 0.011

CNN2 (UniProt Q99439)
inactive: [1] 0.047 | [2] 0.124 | [3] 0.109 | [4] -0.039 | [5] 0.013 | [6] 0.032 | [7] -0.012 | [8] -0.011 | [9] -0.017 | [10] -0.042

CDC26 (UniProt Q8NHZ8)
Sequence of UniProt Q8NHZ8 (Q8NHZ8 whole entry, looked up): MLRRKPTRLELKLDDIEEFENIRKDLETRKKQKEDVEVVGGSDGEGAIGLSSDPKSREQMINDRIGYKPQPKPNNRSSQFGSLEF
inactive: [1] -0.096 | [2] 0.16 | [3] -0.046 | [4] 0.034 | [6] 0.025 | [7] 0.355 | [8] 0.037 | [9] -0.137 | [10] -0.022
active: [5] -0.542

CDK9 isoform 2 (UniProt P50750)
inactive: [1] 0.043 | [2] -0.005 | [3] -0.174 | [4] 0.024 | [5] -0.084 | [6] 0.05 | [7] 0.059 | [8] -0.076 | [9] -0.001 | [10] -0.059

CSNK2B (UniProt P67870)
inactive: [1] -0.021 | [2] -0.024 | [3] -0.017 | [4] -0.007 | [5] 0.123 | [7] 0.031 | [8] 0.084 | [9] -0.031 | [10] -0.023
active: [6] 0.324

CASP3 (UniProt P42574)
inactive: [1] -0.014 | [2] -0.021 | [3] 0.238 | [4] 0.006 | [5] -0.005 | [6] -0.001 | [7] 0.086 | [8] 0.015 | [9] -0.028 | [10] 0.093

CDK6 (UniProt Q00534)
inactive: [1] -0.035 | [2] 0 | [3] -0.053 | [4] 0.02 | [5] 0.027 | [6] 0.018 | [7] -0.031 | [8] 0.04 | [9] 0.017 | [10] -0.034

CRK (UniProt P46108)
inactive: [1] -0.022 | [2] 0.035 | [3] -0.002 | [4] -0.012 | [5] -0.011 | [6] 0.03 | [7] -0.076 | [8] 0.049 | [9] 0.016 | [10] 0.001

CDK8 (UniProt P49336)
inactive: [1] -0.098 | [2] -0.094 | [3] -0.161 | [4] 0.028 | [5] -0.023 | [6] 0.102 | [7] -0.087 | [8] 0.287 | [9] -0.044 | [10] 0.034

CNDP2 (UniProt Q96KP4)
inactive: [1] 0.035 | [2] -0.099 | [3] 0.058 | [4] 0.022 | [5] 0.091 | [6] -0.024 | [7] 0.064 | [8] 0.058 | [9] 0.023 | [10] 0.072

CRLF3 (UniProt Q8IUI8)
inactive: [1] 0.09 | [2] -0.034 | [3] 0.036 | [4] -0.015 | [5] 0.076 | [6] 0.019 | [7] -0.018 | [8] -0.028 | [9] 0.027 | [10] -0.04

CD53 (UniProt P19397)
Sequence of UniProt P19397 (P19397 whole entry, looked up): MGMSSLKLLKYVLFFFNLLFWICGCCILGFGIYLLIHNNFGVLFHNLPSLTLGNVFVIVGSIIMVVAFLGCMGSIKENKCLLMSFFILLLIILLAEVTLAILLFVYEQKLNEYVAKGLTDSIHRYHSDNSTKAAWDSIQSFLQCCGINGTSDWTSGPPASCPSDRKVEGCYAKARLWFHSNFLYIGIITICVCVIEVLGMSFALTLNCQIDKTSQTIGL
inactive: [1] 0.041 | [2] 0.028 | [3] 0.059 | [4] -0.006 | [5] 0.064 | [6] 0.01 | [7] -0.221 | [8] -0.086 | [9] -0.001 | [10] -0.007

CBX5 (UniProt P45973)
Sequence of UniProt P45973 (P45973 whole entry, looked up): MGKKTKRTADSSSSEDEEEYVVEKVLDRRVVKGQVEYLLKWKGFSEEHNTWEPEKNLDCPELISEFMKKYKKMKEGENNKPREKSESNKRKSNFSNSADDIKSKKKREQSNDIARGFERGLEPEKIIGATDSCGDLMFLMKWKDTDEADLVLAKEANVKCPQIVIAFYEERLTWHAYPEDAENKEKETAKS
inactive: [1] -0.018 | [2] 0.08 | [3] 0 | [4] 0.043 | [5] 0.111 | [6] 0.025 | [7] 0.003 | [8] -0.028 | [9] -0.002 | [10] -0.015

CS (UniProt O75390)
inactive: [1] 0.028 | [2] 0.035 | [3] 0.033 | [4] 0.002 | [5] 0.051 | [6] -0.009 | [7] 0.072 | [8] -0.064 | [9] -0.015 | [10] 0.035

CASP8 isoform 9 (UniProt Q14790)
Sequence of UniProt Q14790 (Q14790 whole entry, looked up): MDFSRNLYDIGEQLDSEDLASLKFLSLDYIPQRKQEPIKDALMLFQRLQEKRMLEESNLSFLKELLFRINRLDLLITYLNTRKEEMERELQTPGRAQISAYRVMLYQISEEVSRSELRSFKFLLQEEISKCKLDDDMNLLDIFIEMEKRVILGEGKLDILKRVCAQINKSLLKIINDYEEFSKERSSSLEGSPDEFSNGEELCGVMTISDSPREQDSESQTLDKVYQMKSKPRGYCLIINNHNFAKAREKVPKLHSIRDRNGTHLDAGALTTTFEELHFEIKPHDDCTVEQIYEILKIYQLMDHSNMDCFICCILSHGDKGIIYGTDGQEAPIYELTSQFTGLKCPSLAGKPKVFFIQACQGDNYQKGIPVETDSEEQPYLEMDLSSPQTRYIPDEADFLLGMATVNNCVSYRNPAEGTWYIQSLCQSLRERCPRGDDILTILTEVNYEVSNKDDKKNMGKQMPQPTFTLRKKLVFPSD
inactive: [1] -0.008 | [2] 0.056 | [3] -0.055 | [4] -0.023 | [5] 0.021 | [6] 0.052 | [7] -0.078 | [8] 0.104 | [9] -0.051 | [10] -0.014

CLCN3 isoform 2 (UniProt P51790)
inactive: [1] 0.008 | [2] 0.089 | [3] 0.059 | [4] 0.044 | [5] 0.024 | [6] -0.002 | [7] 0.025 | [8] -0.017 | [9] -0.012 | [10] 0.033

COCH (UniProt O43405)
inactive: [1] -0.083 | [2] -0.028 | [3] -0.044 | [4] 0.007 | [5] -0.098 | [6] 0.007 | [7] -0.002 | [8] -0.072 | [9] -0.043 | [10] -0.101

CHEK1 (UniProt O14757)
Sequence of UniProt O14757 (O14757 whole entry, looked up): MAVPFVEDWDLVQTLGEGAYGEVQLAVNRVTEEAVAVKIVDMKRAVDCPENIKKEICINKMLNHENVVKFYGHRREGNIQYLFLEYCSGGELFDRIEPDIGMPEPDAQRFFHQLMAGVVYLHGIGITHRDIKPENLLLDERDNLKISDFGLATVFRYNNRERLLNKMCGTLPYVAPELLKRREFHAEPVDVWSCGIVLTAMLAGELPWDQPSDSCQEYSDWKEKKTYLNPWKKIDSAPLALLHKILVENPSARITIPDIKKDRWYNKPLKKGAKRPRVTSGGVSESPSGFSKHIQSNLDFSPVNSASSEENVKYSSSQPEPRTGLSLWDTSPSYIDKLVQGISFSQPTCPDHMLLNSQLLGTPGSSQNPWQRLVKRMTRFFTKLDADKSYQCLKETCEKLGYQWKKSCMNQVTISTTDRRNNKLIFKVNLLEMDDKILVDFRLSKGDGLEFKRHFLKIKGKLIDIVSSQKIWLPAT
inactive: [1] 0.03 | [2] 0.047 | [3] 0.029 | [4] 0.012 | [5] 0.246 | [6] 0 | [7] -0.026 | [8] -0.099 | [10] -0.089
active: [9] -0.303

CBX1 (UniProt P83916)
inactive: [1] 0.025 | [2] -0.044 | [3] 0.022 | [4] 0.072 | [5] 0.004 | [6] 0.089 | [7] -0.055 | [8] -0.026 | [9] -0.007 | [10] -0.027

CPSF1 (UniProt Q10570)
Sequence of UniProt Q10570 (Q10570 whole entry, looked up): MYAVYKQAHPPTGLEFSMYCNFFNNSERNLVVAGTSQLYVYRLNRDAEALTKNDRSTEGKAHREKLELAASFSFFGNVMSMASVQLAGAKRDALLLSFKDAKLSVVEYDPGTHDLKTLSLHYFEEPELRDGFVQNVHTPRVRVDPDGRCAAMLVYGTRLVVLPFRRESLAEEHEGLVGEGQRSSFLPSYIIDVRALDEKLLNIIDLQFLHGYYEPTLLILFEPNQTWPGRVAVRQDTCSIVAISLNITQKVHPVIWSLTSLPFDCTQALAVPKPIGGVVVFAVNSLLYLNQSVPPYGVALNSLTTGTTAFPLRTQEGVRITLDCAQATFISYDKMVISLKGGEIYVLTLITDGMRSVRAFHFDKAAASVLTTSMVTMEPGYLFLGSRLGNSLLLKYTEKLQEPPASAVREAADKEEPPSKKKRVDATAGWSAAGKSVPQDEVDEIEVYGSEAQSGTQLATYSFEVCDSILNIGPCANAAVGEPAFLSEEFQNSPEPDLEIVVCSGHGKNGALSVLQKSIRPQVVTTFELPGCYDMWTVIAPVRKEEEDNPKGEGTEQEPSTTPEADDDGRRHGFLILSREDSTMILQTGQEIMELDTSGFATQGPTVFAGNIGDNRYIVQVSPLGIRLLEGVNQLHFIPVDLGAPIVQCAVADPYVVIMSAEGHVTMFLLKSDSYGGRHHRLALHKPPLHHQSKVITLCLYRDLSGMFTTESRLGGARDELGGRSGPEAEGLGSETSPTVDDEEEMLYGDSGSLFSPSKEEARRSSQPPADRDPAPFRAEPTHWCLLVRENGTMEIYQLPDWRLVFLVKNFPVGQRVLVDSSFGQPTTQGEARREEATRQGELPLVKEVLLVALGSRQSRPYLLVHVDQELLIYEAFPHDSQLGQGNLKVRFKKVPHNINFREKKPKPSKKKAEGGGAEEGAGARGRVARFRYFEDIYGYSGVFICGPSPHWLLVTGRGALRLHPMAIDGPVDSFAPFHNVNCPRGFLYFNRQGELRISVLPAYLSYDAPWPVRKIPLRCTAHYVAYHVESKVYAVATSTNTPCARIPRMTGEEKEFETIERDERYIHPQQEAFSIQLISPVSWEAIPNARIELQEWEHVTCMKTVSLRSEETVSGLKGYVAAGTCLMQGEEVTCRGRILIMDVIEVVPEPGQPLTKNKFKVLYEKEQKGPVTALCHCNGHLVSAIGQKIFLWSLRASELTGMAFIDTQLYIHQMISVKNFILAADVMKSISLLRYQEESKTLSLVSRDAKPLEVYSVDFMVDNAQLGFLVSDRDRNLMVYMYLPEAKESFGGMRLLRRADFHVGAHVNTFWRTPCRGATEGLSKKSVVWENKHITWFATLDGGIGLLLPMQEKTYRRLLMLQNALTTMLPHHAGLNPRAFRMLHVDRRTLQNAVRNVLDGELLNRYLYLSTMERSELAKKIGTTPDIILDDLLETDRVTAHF
inactive: [1] -0.004 | [2] -0.057 | [3] -0.108 | [4] 0.039 | [5] -0.012 | [6] 0.02 | [7] -0.062 | [8] -0.045 | [9] 0.041 | [10] -0.037

CHP1 (UniProt Q99653)
inactive: [1] -0.022 | [2] 0.024 | [3] 0.097 | [4] 0.012 | [5] -0.056 | [6] 0.008 | [8] 0.006 | [9] -0.07 | [10] 0.091
active: [7] 0.287

CDK1 (UniProt P06493)
inactive: [1] 0.045 | [2] 0.06 | [3] 0.021 | [4] 0.003 | [5] -0.054 | [6] 0.018 | [7] 0.003 | [8] -0.003 | [9] 0.007 | [10] -0.009

CFAP36 isoform 2 (UniProt Q96G28)
inactive: [1] 0.048 | [2] -0.11 | [3] -0.046 | [4] 0.005 | [5] 0.059 | [6] 0.042 | [7] -0.068 | [8] 0.007 | [9] 0.127 | [10] -0.111

CCNT1 (UniProt O60563)
Sequence of UniProt O60563 (O60563 whole entry, looked up): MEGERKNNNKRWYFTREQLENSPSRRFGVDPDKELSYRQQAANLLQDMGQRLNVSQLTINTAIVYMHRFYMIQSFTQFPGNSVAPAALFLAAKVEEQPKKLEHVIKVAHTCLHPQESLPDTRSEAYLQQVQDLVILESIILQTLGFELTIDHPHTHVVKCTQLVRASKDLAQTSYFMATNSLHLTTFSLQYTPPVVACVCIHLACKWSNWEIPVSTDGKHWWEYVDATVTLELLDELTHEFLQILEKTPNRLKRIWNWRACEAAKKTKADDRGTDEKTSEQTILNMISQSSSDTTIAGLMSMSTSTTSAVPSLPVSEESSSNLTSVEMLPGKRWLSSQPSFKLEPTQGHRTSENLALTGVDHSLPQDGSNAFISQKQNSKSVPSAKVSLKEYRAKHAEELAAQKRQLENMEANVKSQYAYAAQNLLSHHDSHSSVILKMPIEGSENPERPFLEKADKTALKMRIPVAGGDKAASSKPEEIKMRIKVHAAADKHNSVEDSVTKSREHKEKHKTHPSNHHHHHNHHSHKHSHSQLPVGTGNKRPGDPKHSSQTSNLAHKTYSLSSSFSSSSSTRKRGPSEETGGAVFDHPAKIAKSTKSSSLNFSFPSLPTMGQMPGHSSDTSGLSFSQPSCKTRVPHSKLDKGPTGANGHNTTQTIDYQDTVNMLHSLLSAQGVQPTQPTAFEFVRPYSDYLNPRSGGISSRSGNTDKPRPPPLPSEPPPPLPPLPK
inactive: [1] -0.026 | [2] 0.036 | [3] -0.141 | [4] 0.047 | [5] -0.041 | [6] -0.05 | [7] -0.129 | [8] -0.084 | [9] -0.014 | [10] -0.059

CSE1L (UniProt P55060)
Sequence of UniProt P55060 (P55060 whole entry, looked up): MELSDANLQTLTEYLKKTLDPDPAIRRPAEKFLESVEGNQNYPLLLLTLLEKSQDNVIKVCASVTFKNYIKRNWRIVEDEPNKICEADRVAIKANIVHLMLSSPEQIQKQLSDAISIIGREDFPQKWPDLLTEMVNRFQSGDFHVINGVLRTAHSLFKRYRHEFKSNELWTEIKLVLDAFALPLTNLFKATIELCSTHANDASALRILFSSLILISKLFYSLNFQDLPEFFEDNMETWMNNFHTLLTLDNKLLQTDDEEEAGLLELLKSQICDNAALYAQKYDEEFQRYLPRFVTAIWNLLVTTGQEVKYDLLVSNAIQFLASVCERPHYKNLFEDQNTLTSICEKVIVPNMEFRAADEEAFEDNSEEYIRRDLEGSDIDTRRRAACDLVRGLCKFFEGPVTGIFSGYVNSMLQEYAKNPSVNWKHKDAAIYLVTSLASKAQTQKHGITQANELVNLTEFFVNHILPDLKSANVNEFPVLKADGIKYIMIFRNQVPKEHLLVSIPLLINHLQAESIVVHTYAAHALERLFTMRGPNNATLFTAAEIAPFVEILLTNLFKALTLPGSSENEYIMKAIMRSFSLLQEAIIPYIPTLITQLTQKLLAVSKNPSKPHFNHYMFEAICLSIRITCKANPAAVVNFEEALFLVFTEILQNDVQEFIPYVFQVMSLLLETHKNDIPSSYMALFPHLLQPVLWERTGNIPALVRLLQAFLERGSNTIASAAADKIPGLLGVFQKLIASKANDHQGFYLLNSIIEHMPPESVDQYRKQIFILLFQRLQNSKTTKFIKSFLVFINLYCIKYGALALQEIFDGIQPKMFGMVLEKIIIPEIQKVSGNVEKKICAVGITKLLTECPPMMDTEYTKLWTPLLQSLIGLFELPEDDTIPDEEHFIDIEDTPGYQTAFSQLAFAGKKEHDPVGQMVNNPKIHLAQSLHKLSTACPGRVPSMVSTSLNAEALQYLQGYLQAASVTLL
inactive: [1] -0.005 | [2] 0.056 | [3] 0.064 | [4] -0.033 | [5] 0 | [6] 0.052 | [7] 0.012 | [8] -0.044 | [9] 0.028 | [10] -0.04

CCNK isoform 4 (UniProt O75909)
inactive: [1] 0.079 | [2] 0.006 | [3] -0.138 | [4] -0.016 | [5] -0.126 | [6] -0.013 | [7] -0.068 | [8] -0.077 | [9] 0.047 | [10] -0.126

CAVIN1 (UniProt Q6NZI2)
Sequence of UniProt Q6NZI2 (Q6NZI2 whole entry, looked up): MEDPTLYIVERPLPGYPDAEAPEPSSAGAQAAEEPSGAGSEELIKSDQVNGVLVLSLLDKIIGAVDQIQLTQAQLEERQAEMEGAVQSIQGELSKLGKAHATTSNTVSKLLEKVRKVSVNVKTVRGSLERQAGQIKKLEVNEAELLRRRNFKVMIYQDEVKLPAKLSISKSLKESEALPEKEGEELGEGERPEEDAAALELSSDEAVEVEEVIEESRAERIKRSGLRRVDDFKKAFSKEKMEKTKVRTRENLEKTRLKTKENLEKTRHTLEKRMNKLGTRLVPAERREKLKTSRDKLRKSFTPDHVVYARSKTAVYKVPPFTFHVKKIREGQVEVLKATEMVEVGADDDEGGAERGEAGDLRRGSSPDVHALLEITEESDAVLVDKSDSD
inactive: [1] -0.06 | [2] -0.085 | [3] -0.309 | [4] 0.121 | [5] -0.04 | [6] -0.002 | [7] 0.274 | [8] 0.07 | [9] 0.062 | [10] -0.137
